Results on 9 compounds are retold here after PubChem BioAssay.

The source made the active and inactive calls.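 Rule for the calls, unless noted: active = differentiation response of at least 50%, scaled between solvent and reference control, from cells with both markers; inactive = the rest.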

A short description of test [1]: reduced mouse 2C T cell binding to pMHC/ICAM-1 vesicles – MLPCN validation set, flow cytometry, LFA-1/ICAM-1 modulator project, pilot screen (AID 2523;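 active = response below a set limit, under 55% cells CD8-positive and vesicle-bound, and CD8 cells' 90th-percentile brightness under 279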;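 for vesicle binding response: mean PE anti-B7-1 fluorescence of CD8+ cells relative to row control; 100% = QL9-loaded vesicles with DMSO vehicle in the same plate row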). The conditions noted are these: 2C mouse CD8+ T cells, at 7 µM, stronger effect = lower value; double positive events: measured here: CD8+/vesicle+ event percentage. On the technique in general: In flow cytometry, cells or beads pass a laser one at a time.

Test [2] addresses Integrin beta-1 (Homo sapiens) + Integrin alpha-4 (Homo sapiens) (UniProt P13612+P05556). Kind of test: alpha4beta1 integrin LIBS antibody binding reduction – U937 cells, HUTS-21 mAb, flow cytometry, validation set, VLA-4 allosteric modulator project, pilot screen (AID 2674;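 active = inhibition above 50%, about 3 SD of the validation set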;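 note: antibody binding induced by the VLA-4 ligand LDV present at three times its Kd; 0% = LDV ligand with antibody and no compound and 100% = antibody without LDV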). The conditions noted are these: HUTS-21 LIBS mAb binding, at 6.7 µM, stronger effect = higher value, binding induced by LDV ligand.

The nature of test [3]: calorie-restriction mimetic ROS inhibitors, yeast – validation compound set, pilot screen (AID 2706;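 active = superoxide response below 65% of plate, a cut near 3 SD across the whole screen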;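 note: yeast exposed to compound for one week at 30 degrees C before staining; 100% = mean of all compound wells on the same plate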). As to conditions: S. cerevisiae aging, superoxide DHE fluorescence; at 10 µM, stronger effect = lower value.
Test [4] concerns the target Beta-adrenergic receptor kinase 1 (Homo sapiens) (UniProt P25098). Kind of test: GRK2 binders displacing RNA aptamer, biochemical, validation, human GRK2, bead flow cytometry (AID 488806;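 active = aptamer binding inhibition above 30%, about 3 SD of noise from non-fluorescent compounds; inactive = inhibition at or below 30%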). As to conditions: bead-bound GRK2, FAM-aptamer displacement, at 10 µM, stronger effect = higher value.
The target in test [5] is Beta-2 adrenergic receptor (Homo sapiens) (UniProt P07550). In words: agonist-induced loss of surface beta2AR – cell-based, FAP fluorogen, flow cytometry, validation set, pilot screen (AID 504459;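 active = percent response above 42, roughly 3 SD of non-fluorescent test compounds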;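 note: agonist-driven loss of surface beta2AR via internalization measured by FAP dye flow cytometry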). As to conditions: Am2.2-beta2AR cells, at 10 µM, stronger effect = higher value.
Beta-2 adrenergic receptor (Homo sapiens), sequence (P07550 whole entry, looked up): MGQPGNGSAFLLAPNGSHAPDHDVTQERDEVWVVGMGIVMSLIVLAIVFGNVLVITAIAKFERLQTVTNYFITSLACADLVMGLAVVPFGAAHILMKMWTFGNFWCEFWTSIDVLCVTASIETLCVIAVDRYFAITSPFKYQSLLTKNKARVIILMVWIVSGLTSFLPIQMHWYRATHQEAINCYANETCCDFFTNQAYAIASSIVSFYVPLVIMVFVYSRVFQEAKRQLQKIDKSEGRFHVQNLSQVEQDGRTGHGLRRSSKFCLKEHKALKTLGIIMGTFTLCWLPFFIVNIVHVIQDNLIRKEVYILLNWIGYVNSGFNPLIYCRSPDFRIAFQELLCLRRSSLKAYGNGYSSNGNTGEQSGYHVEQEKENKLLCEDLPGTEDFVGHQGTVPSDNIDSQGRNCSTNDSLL
In test [6] the target is AP-2 complex subunit beta (Homo sapiens) (UniProt P63010). Kind of test: beta-arrestin/AP2 interaction blockers – biochemical, validation set, GST-AP2 beads, flow cytometry, pilot screen (AID 504541;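 active = inhibition above 54%, about 3 SD of non-fluorescent compounds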;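 note: AP2 carries R879A mutation and is captured from E. coli lysate; bead-bound FITC arrestin peptide fluorescence measuring arrestin peptide binding to AP2; 0% = DMSO wells and 100% = excess unlabeled arrestin peptide control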). As to conditions: FITC arrestin peptide, at 10 µM, stronger effect = higher value, AP2 beta2 appendage fragment, R879A mutant.
AP-2 complex subunit beta (Homo sapiens), sequence (P63010 whole entry, looked up, the tested form may be a part, one chain of several): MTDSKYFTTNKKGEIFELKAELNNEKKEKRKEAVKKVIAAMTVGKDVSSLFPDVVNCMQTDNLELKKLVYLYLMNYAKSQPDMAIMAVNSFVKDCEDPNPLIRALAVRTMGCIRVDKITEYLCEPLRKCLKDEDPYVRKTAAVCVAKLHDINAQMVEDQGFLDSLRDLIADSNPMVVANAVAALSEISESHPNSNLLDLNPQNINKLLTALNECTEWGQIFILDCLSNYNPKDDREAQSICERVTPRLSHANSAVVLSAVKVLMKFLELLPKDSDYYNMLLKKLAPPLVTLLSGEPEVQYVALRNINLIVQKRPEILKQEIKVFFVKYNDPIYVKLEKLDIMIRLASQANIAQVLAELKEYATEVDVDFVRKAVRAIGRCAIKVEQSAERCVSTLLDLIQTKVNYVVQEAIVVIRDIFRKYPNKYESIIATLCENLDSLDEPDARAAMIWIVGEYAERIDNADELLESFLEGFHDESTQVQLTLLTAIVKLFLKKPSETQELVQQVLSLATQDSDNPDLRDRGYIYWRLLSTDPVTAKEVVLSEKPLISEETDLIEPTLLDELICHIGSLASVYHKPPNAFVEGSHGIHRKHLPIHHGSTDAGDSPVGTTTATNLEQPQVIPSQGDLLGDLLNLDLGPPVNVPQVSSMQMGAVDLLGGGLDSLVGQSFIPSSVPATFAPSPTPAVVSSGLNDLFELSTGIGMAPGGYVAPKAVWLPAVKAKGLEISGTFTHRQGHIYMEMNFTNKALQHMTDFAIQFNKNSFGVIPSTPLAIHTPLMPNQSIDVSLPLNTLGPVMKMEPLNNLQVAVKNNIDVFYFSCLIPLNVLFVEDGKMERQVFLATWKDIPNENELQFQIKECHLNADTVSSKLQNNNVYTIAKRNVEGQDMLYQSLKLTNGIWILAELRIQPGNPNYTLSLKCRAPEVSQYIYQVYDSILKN
A short description of test [7]: cytosolic pH regulators acting via V-ATPase – S. cerevisiae, pHLuorin, HTS validation (AID 504600; in the data active = response above about 15%;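 note: plate controls were DMSO for no effect and reference compound for full effect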). The conditions noted are these: V-ATPase proton transport, at 10 µM, stronger effect = higher value.
Test [8] has as its system anti-desmoglein-3 scFv antibody binding to human DSG3. Kind of test: blockers of pathogenic pemphigus antibody–desmoglein-3 binding – biochemical, validation compound set, bead-based, flow cytometry, pilot screen (AID 588368;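 active = binding below the plate cutoff, the plate median minus 3 SD, with a reading above zero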;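 note: signal is the median channel fluorescence of bead-bound GFP antibody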). As to conditions: Protein G beads, DSG3-Fc, scFv-GFP binding, at 10 µM, stronger effect = lower value.
The nature of test [9]: Nile Red efflux blockade in pump-expressing yeast – validation compound set, multiplex, phenotypic, pilot screen (AID 588506;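 active = efflux inhibition above 0.42, the validation set average plus 4 SD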;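 note: Nile Red retained in cells so higher fluorescence means more efflux inhibition; 0 = negative control wells and 1 = enniatin B 25 µM full block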). As to conditions: S. cerevisiae pump-expressing triplex, Nile Red efflux flow cytometry; at 10 µM; stronger effect = higher value; the pumps come from Candida albicans.
Test [10] addresses ATP-binding cassette sub-family B member 6 (Homo sapiens) (UniProt Q9NP58). Kind of test: blockers of ABCB6-driven porphyrin uptake – K562-ABCB6 cells, flow cytometry, validation set, pilot screen (AID 588550;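 active = inhibition above the screen-wide mean plus 3 SD, about 51%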;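 note: 0% = DMSO wells and 100% = benzethonium chloride 70 µM positive control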). As to conditions: K562-ABCB6 porphyrin accumulation, 1 h, at 10 µM, stronger effect = higher value.
Test [11] is described as follows: AML differentiation inducers, ER-HoxA9 marrow cells – cell-based, GFP/MAC1 double positive, flow cytometry, validation set, primary screen (AID 588685).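 Note: compound exposure lasts four days before antibody staining and flow analysis; 0% = DMSO wells and 100% = 5 µM fulvestrant positive control.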 The conditions noted are these: stronger effect = higher value, normalized: vehicle 0, fulvestrant 100.

Integrin beta-1 (Homo sapiens) + Integrin alpha-4 (Homo sapiens), sequence (P05556 whole entry, looked up): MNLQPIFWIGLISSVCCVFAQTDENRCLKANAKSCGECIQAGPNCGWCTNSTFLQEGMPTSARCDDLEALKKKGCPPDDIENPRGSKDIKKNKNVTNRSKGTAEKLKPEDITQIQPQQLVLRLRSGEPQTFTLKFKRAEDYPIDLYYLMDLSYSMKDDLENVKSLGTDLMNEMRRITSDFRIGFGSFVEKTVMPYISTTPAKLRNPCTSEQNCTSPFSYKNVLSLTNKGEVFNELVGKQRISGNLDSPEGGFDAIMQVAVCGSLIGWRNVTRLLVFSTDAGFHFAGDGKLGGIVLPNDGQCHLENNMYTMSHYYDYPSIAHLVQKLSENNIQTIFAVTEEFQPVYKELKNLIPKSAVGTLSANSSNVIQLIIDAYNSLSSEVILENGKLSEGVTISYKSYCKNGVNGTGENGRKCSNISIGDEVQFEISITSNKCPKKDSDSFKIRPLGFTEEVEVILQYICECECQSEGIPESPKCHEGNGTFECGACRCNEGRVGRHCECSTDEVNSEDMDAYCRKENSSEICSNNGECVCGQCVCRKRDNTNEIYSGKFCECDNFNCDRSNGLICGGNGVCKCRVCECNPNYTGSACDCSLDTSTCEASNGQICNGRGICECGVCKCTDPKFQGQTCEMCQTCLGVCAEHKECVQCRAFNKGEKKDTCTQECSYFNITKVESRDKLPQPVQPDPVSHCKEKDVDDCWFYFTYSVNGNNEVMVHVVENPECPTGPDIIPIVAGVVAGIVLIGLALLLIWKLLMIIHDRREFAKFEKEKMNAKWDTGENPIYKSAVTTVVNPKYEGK
Integrin beta-1 (Homo sapiens) + Integrin alpha-4 (Homo sapiens), sequence (P13612 whole entry, looked up): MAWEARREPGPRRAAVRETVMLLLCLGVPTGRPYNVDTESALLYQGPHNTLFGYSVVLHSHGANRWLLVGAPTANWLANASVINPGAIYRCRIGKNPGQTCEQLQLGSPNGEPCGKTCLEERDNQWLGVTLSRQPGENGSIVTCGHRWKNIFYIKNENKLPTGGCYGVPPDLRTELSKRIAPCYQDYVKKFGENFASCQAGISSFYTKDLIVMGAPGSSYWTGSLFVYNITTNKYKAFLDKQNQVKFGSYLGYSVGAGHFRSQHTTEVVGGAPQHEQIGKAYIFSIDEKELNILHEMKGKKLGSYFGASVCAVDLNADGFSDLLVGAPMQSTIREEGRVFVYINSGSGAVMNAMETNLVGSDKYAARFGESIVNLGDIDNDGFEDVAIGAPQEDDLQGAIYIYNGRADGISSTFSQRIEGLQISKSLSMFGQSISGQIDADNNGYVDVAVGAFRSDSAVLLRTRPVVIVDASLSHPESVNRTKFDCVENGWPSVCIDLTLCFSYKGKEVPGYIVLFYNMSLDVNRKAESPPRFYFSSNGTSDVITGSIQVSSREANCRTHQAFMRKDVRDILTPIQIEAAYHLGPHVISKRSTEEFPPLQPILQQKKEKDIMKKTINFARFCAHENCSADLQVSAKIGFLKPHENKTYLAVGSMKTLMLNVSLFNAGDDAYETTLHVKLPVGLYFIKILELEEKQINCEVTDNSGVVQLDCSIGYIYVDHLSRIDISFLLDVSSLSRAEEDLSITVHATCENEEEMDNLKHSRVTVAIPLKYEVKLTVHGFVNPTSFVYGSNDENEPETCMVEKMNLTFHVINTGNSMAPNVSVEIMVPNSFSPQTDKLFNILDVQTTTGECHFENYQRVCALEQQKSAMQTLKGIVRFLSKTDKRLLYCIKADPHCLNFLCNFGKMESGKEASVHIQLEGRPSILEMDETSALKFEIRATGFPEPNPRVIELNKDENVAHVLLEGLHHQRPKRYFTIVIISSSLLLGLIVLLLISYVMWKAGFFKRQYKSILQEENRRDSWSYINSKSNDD
ATP-binding cassette sub-family B member 6 (Homo sapiens), sequence (Q9NP58 whole entry, looked up): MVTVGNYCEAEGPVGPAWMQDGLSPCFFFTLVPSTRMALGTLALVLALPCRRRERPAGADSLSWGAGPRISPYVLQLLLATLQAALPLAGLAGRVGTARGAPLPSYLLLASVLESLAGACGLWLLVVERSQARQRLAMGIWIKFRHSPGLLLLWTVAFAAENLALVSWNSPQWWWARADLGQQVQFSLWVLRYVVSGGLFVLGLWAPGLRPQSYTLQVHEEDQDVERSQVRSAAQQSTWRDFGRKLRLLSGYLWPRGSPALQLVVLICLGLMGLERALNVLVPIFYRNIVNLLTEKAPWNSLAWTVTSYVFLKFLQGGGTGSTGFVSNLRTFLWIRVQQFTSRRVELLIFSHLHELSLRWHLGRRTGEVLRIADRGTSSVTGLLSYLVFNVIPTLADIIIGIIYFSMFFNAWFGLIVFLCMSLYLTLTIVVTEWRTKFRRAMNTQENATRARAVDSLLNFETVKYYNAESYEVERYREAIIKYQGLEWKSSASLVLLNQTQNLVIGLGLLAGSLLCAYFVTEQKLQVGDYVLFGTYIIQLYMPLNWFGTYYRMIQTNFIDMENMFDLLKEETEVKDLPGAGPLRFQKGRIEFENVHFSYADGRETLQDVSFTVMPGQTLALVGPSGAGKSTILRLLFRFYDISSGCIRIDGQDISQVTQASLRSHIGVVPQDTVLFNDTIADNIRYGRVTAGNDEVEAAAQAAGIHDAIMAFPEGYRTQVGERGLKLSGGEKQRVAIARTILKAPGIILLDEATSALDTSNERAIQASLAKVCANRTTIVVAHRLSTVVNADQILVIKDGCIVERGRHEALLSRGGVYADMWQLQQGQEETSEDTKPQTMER
Beta-adrenergic receptor kinase 1 (Homo sapiens), sequence (P25098 whole entry, looked up): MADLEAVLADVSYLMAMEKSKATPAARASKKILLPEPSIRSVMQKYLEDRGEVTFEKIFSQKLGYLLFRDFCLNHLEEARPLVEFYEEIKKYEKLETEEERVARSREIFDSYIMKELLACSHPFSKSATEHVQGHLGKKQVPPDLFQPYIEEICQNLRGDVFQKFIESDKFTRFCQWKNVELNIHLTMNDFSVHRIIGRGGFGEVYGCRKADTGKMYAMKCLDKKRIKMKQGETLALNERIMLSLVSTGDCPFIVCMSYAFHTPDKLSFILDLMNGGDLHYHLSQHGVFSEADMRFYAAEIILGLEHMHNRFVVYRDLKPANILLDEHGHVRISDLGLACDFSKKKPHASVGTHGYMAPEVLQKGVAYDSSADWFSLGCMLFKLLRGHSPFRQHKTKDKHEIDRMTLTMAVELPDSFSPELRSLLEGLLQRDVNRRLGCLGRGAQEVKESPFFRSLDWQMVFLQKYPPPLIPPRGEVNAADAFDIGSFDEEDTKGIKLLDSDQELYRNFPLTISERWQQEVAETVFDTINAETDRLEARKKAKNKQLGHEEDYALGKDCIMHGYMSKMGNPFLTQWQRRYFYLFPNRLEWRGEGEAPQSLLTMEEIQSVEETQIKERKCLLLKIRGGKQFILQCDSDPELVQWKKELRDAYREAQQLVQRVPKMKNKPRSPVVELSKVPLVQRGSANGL

For orientation: inhibition means the change of the read-out against control, counted positive when it falls. As for `C[C@H](NC(=O)NCCc1ccccc1)C(=O)O`, in test [1], the double positive events is 58.1%. The vesicle binding response in [1] is 252% (inactive). The values for the inhibition in test [2], in test [6] and in [10] were 2.3% (inactive), -3.97% (inactive) and 3% (inactive), respectively. The superoxide response (% of plate) in [3] was 104% (inactive). The aptamer binding inhibition in test [4] is 6% (inactive). The response was 0.08% (inactive) in test [5] and -4.57% (inactive) in test [7]. Besides, the binding (% of control) in test [8] was 99.1% (inactive). Moreover, in test [9], the efflux inhibition (fraction of control) was -0.13 (inactive). The differentiation response in test [11] is 4% (inactive).
Consider `O=C(Cc1ccc(Br)cc1)c1ccc(O)cc1O`, for which, in test [1], the double positive events was determined as 58.3%. In test [1], the vesicle binding response is 228% (inactive). Besides, the inhibition in [2] was -23.6% (inactive); in [6], -2.59% (inactive); in test [10] it was 2% (inactive). In test [3], the superoxide response (% of plate) was 97.7% (inactive). In addition, the aptamer binding inhibition in test [4] is -1% (inactive). Further, the response is -3.21% (inactive) in test [5] and 1.13% (inactive) in test [7]. Besides, the binding (% of control) in [8] is 105% (inactive). For the same compound, in test [9], the efflux inhibition (fraction of control) was 0.09 (inactive). For the same compound, the differentiation response in test [11] is 12.3% (inactive).
In [1], `O=C(NCCc1cccc(F)c1)[C@@H]1CSC2c3ccccc3C(=O)N21` (stereo partly drawn) came in with a double positive events of 63.2%. Besides, the vesicle binding response in [1] was 251% (inactive). Also, the inhibition was 5.03% (inactive) in [2], -1.7% (inactive) in test [6] and 7% (inactive) in [10]. Further, in test [3], the superoxide response (% of plate) is 97.1% (inactive). Further, in [4], the aptamer binding inhibition was 5% (inactive). Besides, the response in test [5] was 1.99% (inactive); in [7] it was 0.26% (inactive). In [8], the binding (% of control) is 101% (inactive). Also, the efflux inhibition (fraction of control) in test [9] is 0.12 (inactive). The differentiation response in test [11] is 2.4% (inactive).
On to `CC(=O)Nc1cc(O)cc(O)c1`, for which the double positive events in test [1] stood at 60.5%. For the same compound, in test [1], the vesicle binding response was 189% (inactive). Further, the figures for the inhibition in test [2], in test [6] and in test [10] were 11.9% (inactive), 0.4% (inactive) and 6% (inactive), respectively. Moreover, the superoxide response (% of plate) in [3] is 99.3% (inactive). In addition, the aptamer binding inhibition in test [4] was -2% (inactive). The response was -0.41% (inactive) in [5] and -0.22% (inactive) in test [7]. The binding (% of control) in [8] is 106% (inactive). In [9], the efflux inhibition (fraction of control) is -0.06 (inactive). Moreover, the differentiation response in [11] was 69.6% (active).
On to `C=CCNC(=S)N1CCc2c([nH]c3ccccc23)C1C` (stereo not drawn), for which the double positive events in [1] stood at 60.6%. Further, the vesicle binding response in test [1] was 194% (inactive). Besides, the values for the inhibition in test [2], in test [6] and in test [10] were 15.1% (inactive), -13.8% (inactive) and 15% (inactive), respectively. Also, the superoxide response (% of plate) in test [3] was 99% (inactive). The aptamer binding inhibition in test [4] is -3% (inactive). Also, the values for the response in test [5] and in test [7] were -13% (inactive) and 2.11% (inactive), respectively. Also, the binding (% of control) in [8] was 102% (inactive). The efflux inhibition (fraction of control) in [9] was -0.09 (inactive). In test [11], the differentiation response was -11.9% (inactive).
On to `C[C@H](NC(=O)OC(C)(C)C)C(=O)NCC1CCC(C(=O)O)CC1` (stereo partly drawn), for which, in test [1], the double positive events is 58%. Further, the vesicle binding response in test [1] was 166% (inactive). In addition, the inhibition in test [2] was 5.03% (inactive); in test [6], -1.54% (inactive); in [10], 6% (inactive). Besides, the superoxide response (% of plate) in [3] is 95.3% (inactive). Further, the aptamer binding inhibition in [4] is 6% (inactive). The figures for the response in test [5] and in test [7] were -13.5% (inactive) and 1.21% (inactive), respectively. For the same compound, in test [8], the binding (% of control) was 99.5% (inactive). In test [9], the efflux inhibition (fraction of control) is -0.06 (inactive). In addition, the differentiation response in test [11] is 0.8% (inactive).
On to `CC(C)C1Cc2[nH]c(=O)c(C(=O)O)cc2CO1` (stereo not drawn), for which the double positive events in test [1] was 64.9%. In addition, the vesicle binding response in test [1] was 1810% (inactive). Besides, the inhibition in test [2] was 25.5% (inactive); in test [6], -1.16% (inactive); in test [10], 10% (inactive). Also, the superoxide response (% of plate) in test [3] is 95.9% (inactive). In test [4], the aptamer binding inhibition is 4% (inactive). Moreover, the figures for the response in [5] and in test [7] were -2.38% (inactive) and -0.04% (inactive), respectively. In addition, in test [8], the binding (% of control) was 94.2% (inactive). Also, the efflux inhibition (fraction of control) in test [9] is -0.1 (inactive). In addition, in test [11], the differentiation response is 3.18% (inactive).
Turning to `O=C1c2ccccc2C(=O)C1c1ccccc1`, in [1], the double positive events turned out to be 67%. The vesicle binding response in [1] was 512% (inactive). In addition, the values for the inhibition in [2], in test [6] and in test [10] were 3.14% (inactive), -6.92% (inactive) and 4% (inactive), respectively. For the same compound, the superoxide response (% of plate) in test [3] was 95.2% (inactive). Besides, the aptamer binding inhibition in test [4] was 7% (inactive). Besides, the response in test [5] is -32.5% (inactive); in test [7], -0.31% (inactive). Besides, the binding (% of control) in test [8] was 102% (inactive). Moreover, in [9], the efflux inhibition (fraction of control) is 0 (inactive). Also, the differentiation response in [11] was -5.97% (inactive).
Turning to `O=C(Nc1cccc(-c2nc3ncccc3o2)c1)c1ccccc1`, in test [1], the double positive events was 56.1%. In addition, the vesicle binding response in test [1] is 159% (inactive). The inhibition in [2] was 2.3% (inactive); in test [6], -1.86% (inactive); in test [10] it was 0% (inactive). Further, in test [3], the superoxide response (% of plate) is 106% (inactive). The aptamer binding inhibition in test [4] was 1% (inactive). Besides, the response in [5] was 17.2% (inactive); in test [7] it was 7.44% (inactive). The binding (% of control) in [8] is 102% (inactive). In addition, the efflux inhibition (fraction of control) in [9] is -0.06 (inactive). Moreover, the differentiation response in test [11] is -16.8% (inactive).
